“And” between values parts separate entries of the source, which are not always exact repeats. Identical values can stand only once. Results filed as inconclusive are left out. Where a call stands in place of a potency, no number is given. The source made the active and inactive calls. Unless noted, calls come from the whole dose curve; as a rule, active = well fitted curve in the direction sought with a large enough effect; inconclusive = small, poorly fitted or top-dose-only effect, or another doubt; inactive = no such curve, though single readings can be large; an effect the other way counts as inactive or inconclusive.
How the values were obtained:
[1] = AP1 Signaling Pathway (AID 357; active = well fitted curve in either direction with a large enough effect, not every such curve was filed as active;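 note: ME-180 reporter cells stimulated with EGF at its EC50 level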); conditions: ME-180 AP-1-bla reporter, EGF-induced, beta-lactamase ratio, 5 h
Outline: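 Titration-series screen for positive or negative modulators of EC50 EGF-induced signaling in ME-180 cells carrying an AP-1-driven beta-lactamase reporter. After 5 hours at 37 degrees Celsius, CCF4 460nm/530nm emission ratio gave %Activity; AC50 values derived.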

[2] = target: Cytochrome P450 1A2 (Homo sapiens) (UniProt P05177); assay: p450-cyp1a2 (AID 410; calls by dose curve); conditions: recombinant CYP1A2, luciferin-ME demethylation, luminescence; series mostly up to 57 µM
Outline: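 Read-out is luminescence from luciferin produced by CYP1A2 demethylation of Luciferin-ME (100uM, at Km). Detection reagent stopped the 60 min NADPH-dependent reaction; signals were normalized to 57 uM furafylline.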

[3] = Stat Signaling Pathway (AID 446; active = well fitted curve in either direction with a large enough effect, not every such curve was filed as active;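 note: ME-180 cervical cancer cells given 40 pM IL-6 alongside compound; SIE-controlled beta-lactamase reporter measured as 460/530 nm FRET emission ratio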); conditions: ME-180 (cervical carcinoma) SIE beta-lactamase reporter, IL-6 stimulated, 5 h
Outline: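 Compound effects on IL-6-induced STAT reporter activity were measured in ME-180 cells. After overnight culture, cells were co-treated with 40 pM IL-6 for 5 hrs before beta-lactamase substrate loading at room temperature.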

[4] = target: Glucocorticoid receptor (Homo sapiens) (UniProt P04150); assay: GR-GFP Redistribution (AID 450;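 active = compounds whose dose series gives a full or clear partial fitted curve of increased nuclear translocation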; note: potency is the fitted concentration of half-maximal effect); conditions: U2OS GR-GFP nuclear translocation, laser cytometry, 2 h
[5] = target: Glucocorticoid receptor (Homo sapiens) (UniProt P04150); assay: GR-EFC Redistribution (AID 451; calls by dose curve; note: potency is the fitted concentration of half-maximal effect); conditions: CHO-K1 GR-EFC translocation, beta-gal luminescence, 2 h
Outline: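 CHO-K1 cells stably expressing nuclear-localized β-gal enzyme acceptor and GR fused C-terminally to the enzyme donor fragment; ligand-driven nuclear translocation restores β-gal by complementation. Compounds titrated up to 46 uM final, 2 h at 37 °C; luminescence read.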

[6] = target: Mitogen-activated protein kinase 10 (Mus musculus) (UniProt Q61831); assay: JNK3 AlphaScreen Assay (AID 530; active = well fitted curve in either direction with a large enough effect, not every such curve was filed as active;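 note: kinase came from lysate of stimulated human HepG2 cells; signal reports phosphorylation of biotinylated GST-cJun 1-79 at Ser73 with 10 µM ATP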); conditions: JNK3 lysate, c-Jun phosphorylation; series mostly up to 57.1 µM
Outline: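 Biotinylated GST-cJun(1-79) served as substrate for JNK3 in HepG2 lysates stimulated with IL-1beta and TNF-alpha. ATP was 10 uM final, pH 7.6. Ser73 phosphorylation was quantified by AlphaScreen (680 nm excitation).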

[7] = qHTS Assay for Lipid Storage Modulators (AID 1519; calls by dose curve); conditions: Drosophila S3 cells, BODIPY lipid droplet/cell ratio, laser cytometry, cells loaded with oleic acid; for activity change, negative = inhibition: at 25.7 µM (top of the series)
Outline: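 Cells seeded at 5,000 per well were treated with compounds over a concentration series and loaded with oleic acid (400 uM, as added). Lipid droplet fluorescence (488 nm excitation, 500-530 nm channel) was read by laser-scanning cytometry and normalized to 20 uM Triacsin C.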

[8] = target: Ubiquitin carboxyl-terminal hydrolase 1 (Homo sapiens) (UniProt O94782); assay: Inhibitors of USP1/UAF1: Pilot qHTS (AID 504865); conditions: purified USP1/UAF1, Ub-rhodamine cleavage fluorescence; series mostly up to 54.9 µM; note: nearly all actives have a fitted effect of over 35% in size; note: potency is the fitted concentration of half-maximal effect;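 for activity change, negative = inhibition: rhodamine fluorescence freed from ubiquitin-rhodamine substrate followed over time; top concentration of the series differs between compounds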
Outline: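 USP1/UAF1 complex (1nM) preincubated with compound 15 min at room temperature, then Ub-Rho substrate (150nM final) added. Fluorescence read kinetically at 480/540 nm, 6 reads every 60 seconds. Buffer: 50mM HEPES pH 7.8, 0.5mM EDTA, 0.1 mg/ml BSA, 1mM TCEP, 0.01% Tween-20.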

[9] = target: Luciferin 4-monooxygenase (Photinus pyralis) (UniProt P08659); assay: Biochemical firefly luciferase enzyme assay for NPC (AID 624030);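 note: purified P. pyralis luciferase at 10 nM with luciferin and ATP substrate; nearly all actives have a fitted effect of over 70% in size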; conditions: purified P. pyralis luciferase, luminescence, 5 min; series mostly up to 58.6 µM
Outline: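 Counter-screen for direct inhibition of the luciferase enzyme by approved-drug library compounds, run at 10 nM enzyme in 50 mM Tris acetate (final). Luminescence was read within 5 min of enzyme-buffer addition and normalized to PTC124 versus DMSO (0%).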

[10] = qHTS profiling for inhibitors of Plasmodium falciparum proliferation (AID 504749); note: nearly all actives have a fitted effect of over 60% in size; conditions: P. falciparum in erythrocytes, SYBR Green DNA, 72 h, at 12.8 µM (top of the series)
Outline: (§1)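 Fluorescence of SYBR Green-bound parasite DNA, read at 485/535 nm, served as the growth measure. Infected erythrocytes were cultured with compound 72 h; artemisinin (0.29 uM) and DMSO wells defined the normalization range.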

[11] = tested on: CP238; assay: as above; conditions: P. falciparum in erythrocytes, SYBR Green DNA, 72 h; series mostly up to 12.8 µM
Outline: as §1

[12] = tested on: CP262; assay: as above; conditions: P. falciparum in erythrocytes, SYBR Green DNA, 72 h; series mostly up to 12.8 µM
Outline: as §1

[13] = tested on: CP325; assay: as above; conditions: P. falciparum in erythrocytes, SYBR Green DNA, 72 h; series mostly up to 12.8 µM
Outline: as §1

[14] = tested on: ECU; assay: as above; conditions: P. falciparum in erythrocytes, SYBR Green DNA, 72 h; series mostly up to 12.8 µM
Outline: as §1

[15] = tested on: FAB9; assay: as above; conditions: P. falciparum in erythrocytes, SYBR Green DNA, 72 h; series mostly up to 12.8 µM
Outline: as §1

[16] = tested on: HB3; assay: as above; conditions: P. falciparum in erythrocytes, SYBR Green DNA, 72 h; series mostly up to 12.8 µM
Outline: as §1

[17] = tested on: JCK; assay: as above; conditions: P. falciparum in erythrocytes, SYBR Green DNA, 72 h; series mostly up to 12.8 µM
Outline: as §1

[18] = NFAT Signaling Pathway (AID 444; active = well fitted curve in either direction with a large enough effect, not every such curve was filed as active;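 note: carbachol stimulus at about its EC50 of 1 µM final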); conditions: Jurkat NFAT-bla M1, carbachol, beta-lactamase ratio, 5 h; at 7.69 µM (top of the series) unless noted
Outline: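 Jurkat cells carrying an NFAT-driven β-lactamase reporter and co-transfected muscarinic M1 receptor were treated with compound plus carbachol (1 uM final, an EC50 level) for 5 h at 37 °C. CCF4 loading followed for 1 h at RT; 460/530 nm ratio gave %activity.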

[19] = target: 3',5'-cyclic-AMP phosphodiesterase 4B (Homo sapiens) (UniProt Q07343); assay: qHTS Assay for Inhibitors of PDE-IV (AID 607; active = well fitted activation curve with a large enough effect in the main read-out, with a control signal flat, not every such curve was filed as active); conditions: HEK293 ACTOne CNG channel cells, membrane potential fluorescence; series mostly up to 22.9 µM
Outline: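 ACTOne HEK293 cells carry a modified cAMP-gated CNG channel and express endogenous PDE4; plated 1000 cells/well, compounds up to 22.9 uM final. Membrane-potential dye fluorescence (ex 535/em 590) was read; parental cells received 10 uM forskolin + 100 uM RO 20-1724.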

[20] = target: Cytochrome P450 3A4 (Homo sapiens) (UniProt P08684); assay: qHTS Assay for Activators of Cytochrome P450 3A4 (AID 885); conditions: recombinant CYP3A4, Luciferin-PPXE luminescence, 60 min; series mostly up to 57.1 µM; note: nearly all actives have a fitted effect of over 65% in size
Outline: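 CYP3A4 activity: Luciferin-PPXE O-dealkylation, 25uM substrate, 200mM KPO4, RT throughout. Read-out is luciferase luminescence; higher values reflect activation.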

[21] = measured here: cell count channel max response
[22] = measured here: lipid channel max response
[23] = at 7.69 µM (top of the series) unless noted

Sequence of Luciferin 4-monooxygenase (Photinus pyralis) (P08659 whole entry, looked up): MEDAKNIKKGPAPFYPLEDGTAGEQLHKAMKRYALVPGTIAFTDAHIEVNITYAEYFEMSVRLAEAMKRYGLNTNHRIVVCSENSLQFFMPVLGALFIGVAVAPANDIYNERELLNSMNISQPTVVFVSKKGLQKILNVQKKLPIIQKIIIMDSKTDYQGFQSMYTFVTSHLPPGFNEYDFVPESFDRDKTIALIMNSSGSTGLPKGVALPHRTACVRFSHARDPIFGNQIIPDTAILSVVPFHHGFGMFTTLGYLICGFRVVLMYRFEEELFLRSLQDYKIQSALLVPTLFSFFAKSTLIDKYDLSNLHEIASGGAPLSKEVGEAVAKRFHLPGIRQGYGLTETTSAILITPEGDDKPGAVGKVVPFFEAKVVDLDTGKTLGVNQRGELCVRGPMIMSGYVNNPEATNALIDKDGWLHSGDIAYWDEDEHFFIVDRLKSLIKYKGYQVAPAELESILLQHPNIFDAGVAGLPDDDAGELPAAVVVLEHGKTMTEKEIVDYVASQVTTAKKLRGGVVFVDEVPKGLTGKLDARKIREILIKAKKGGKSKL
Sequence of Glucocorticoid receptor (Homo sapiens) (P04150 whole entry, looked up, the tested form may be a part): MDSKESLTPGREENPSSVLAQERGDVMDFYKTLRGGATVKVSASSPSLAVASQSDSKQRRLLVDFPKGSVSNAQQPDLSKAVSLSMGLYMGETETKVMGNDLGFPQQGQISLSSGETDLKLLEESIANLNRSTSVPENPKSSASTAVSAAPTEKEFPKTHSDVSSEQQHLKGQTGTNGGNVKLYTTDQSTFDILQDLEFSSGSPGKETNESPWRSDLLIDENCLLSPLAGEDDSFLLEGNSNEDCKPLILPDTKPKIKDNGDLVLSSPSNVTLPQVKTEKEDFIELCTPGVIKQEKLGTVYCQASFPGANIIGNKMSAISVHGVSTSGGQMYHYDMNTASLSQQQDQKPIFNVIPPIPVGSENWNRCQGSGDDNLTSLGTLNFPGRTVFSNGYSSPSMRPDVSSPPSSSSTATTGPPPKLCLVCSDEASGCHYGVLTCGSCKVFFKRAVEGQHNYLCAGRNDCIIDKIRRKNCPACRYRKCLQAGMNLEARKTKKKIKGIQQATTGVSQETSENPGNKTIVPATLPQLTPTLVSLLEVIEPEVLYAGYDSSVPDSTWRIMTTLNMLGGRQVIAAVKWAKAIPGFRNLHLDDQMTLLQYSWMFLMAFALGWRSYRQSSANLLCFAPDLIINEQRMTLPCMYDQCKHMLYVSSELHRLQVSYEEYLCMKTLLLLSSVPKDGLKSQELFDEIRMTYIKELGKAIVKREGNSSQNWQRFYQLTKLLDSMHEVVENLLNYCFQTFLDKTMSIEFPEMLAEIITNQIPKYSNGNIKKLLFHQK
Sequence of Ubiquitin carboxyl-terminal hydrolase 1 (Homo sapiens) (O94782 whole entry, looked up): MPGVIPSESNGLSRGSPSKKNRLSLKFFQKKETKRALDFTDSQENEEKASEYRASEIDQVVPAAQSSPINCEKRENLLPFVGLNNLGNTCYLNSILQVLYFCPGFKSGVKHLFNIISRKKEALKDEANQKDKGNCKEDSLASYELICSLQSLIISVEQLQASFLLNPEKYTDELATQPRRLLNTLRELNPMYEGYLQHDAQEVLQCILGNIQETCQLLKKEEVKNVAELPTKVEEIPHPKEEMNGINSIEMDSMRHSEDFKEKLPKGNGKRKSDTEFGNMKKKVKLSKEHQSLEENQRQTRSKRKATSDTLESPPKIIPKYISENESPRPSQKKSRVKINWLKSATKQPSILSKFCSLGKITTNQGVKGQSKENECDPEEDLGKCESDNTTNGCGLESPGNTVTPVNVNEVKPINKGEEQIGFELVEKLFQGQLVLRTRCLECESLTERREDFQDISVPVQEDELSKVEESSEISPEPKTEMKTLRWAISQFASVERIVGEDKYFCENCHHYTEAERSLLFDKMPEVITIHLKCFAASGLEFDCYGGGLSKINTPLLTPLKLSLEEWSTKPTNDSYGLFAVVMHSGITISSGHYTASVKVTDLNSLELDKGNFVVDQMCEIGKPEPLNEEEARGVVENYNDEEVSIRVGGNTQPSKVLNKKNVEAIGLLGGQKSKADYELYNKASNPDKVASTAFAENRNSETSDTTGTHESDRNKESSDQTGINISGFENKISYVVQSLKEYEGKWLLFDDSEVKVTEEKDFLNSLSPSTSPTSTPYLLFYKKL
Sequence of Cytochrome P450 1A2 (Homo sapiens) (P05177 whole entry, looked up): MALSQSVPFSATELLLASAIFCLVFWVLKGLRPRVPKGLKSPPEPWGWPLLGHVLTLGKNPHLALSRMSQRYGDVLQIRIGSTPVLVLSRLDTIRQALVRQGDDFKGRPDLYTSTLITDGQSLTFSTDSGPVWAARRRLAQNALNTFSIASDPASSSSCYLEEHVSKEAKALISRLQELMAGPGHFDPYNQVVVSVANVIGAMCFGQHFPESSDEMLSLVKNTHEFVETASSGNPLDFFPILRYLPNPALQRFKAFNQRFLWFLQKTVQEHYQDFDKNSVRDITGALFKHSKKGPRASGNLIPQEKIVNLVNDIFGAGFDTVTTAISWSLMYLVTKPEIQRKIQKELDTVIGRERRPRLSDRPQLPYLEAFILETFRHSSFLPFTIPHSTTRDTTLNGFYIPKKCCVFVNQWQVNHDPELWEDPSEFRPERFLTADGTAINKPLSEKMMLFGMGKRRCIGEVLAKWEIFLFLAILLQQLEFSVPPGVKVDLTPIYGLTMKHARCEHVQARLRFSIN
Sequence of 3',5'-cyclic-AMP phosphodiesterase 4B (Homo sapiens) (Q07343 whole entry, looked up): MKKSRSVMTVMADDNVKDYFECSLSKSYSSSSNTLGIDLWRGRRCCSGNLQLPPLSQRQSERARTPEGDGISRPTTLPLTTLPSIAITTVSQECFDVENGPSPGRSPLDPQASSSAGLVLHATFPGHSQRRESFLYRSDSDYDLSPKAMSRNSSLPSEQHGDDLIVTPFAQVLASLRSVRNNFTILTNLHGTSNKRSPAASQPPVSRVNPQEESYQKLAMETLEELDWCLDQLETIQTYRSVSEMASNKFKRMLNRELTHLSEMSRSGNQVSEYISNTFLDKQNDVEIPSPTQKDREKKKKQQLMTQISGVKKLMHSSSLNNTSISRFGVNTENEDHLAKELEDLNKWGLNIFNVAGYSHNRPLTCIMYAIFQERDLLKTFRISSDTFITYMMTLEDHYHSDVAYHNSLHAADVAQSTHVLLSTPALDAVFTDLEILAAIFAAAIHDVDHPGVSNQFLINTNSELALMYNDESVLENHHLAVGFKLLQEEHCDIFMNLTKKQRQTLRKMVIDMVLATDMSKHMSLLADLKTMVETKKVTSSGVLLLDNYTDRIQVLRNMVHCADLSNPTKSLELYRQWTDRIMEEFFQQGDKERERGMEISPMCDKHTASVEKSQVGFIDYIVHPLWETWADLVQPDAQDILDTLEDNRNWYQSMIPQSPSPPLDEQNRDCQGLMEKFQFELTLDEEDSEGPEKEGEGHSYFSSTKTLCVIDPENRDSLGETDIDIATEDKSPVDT
Sequence of Cytochrome P450 3A4 (Homo sapiens) (P08684 whole entry, looked up): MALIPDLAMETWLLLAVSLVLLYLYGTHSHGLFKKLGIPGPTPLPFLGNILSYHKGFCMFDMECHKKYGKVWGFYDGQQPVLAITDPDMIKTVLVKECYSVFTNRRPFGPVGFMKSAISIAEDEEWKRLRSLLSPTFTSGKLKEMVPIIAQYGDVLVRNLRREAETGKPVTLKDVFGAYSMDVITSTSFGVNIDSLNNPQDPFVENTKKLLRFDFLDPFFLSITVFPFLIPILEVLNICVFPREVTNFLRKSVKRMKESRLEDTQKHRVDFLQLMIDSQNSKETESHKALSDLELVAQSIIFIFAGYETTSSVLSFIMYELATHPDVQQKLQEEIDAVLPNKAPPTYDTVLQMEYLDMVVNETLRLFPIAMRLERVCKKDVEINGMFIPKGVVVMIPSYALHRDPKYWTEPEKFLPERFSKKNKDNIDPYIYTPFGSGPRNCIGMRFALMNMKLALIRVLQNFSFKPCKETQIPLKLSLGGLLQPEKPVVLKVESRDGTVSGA

Structure (SMILES): CC(=O)O[C@@H](C)C[N+](C)(C)C
- activity change, negative = inhibition ([1]; at 17.2 µM (top of the series)): 20.9% (inactive)
- activity change, negative = inhibition ([1]; at 38 µM (top of the series)): 13.8% (inactive)
- Potency [2]: inactive
- activity, negative = inhibition ([3]; at 17.2 µM (top of the series)): -1.77% (inactive)
- activity, negative = inhibition ([3]; at 38 µM (top of the series)): 30.8% (inactive)
- Potency [4]: > 46 µM (inactive) and > 20.6 µM (inactive)
- Potency [5]: > 46 µM (inactive) and > 20.6 µM (inactive)
- Potency [6]: inactive
- activity change, negative = inhibition [7]: -1.12% (inactive)
- max response [7, 21]: -2.61%
- max response [7, 22]: -4.64%
- Potency [8]: inactive
- outcome [9]: inactive
- activity, negative = inhibition ([10]; parasite line A): 0.161% (inactive)
- activity, negative = inhibition ([10]; parasite line B): 7.9% (inactive)
- Potency [11]: inactive
- Potency [12]: inactive
- Potency [13]: inactive
- Potency [14]: inactive
- Potency [15]: inactive
- Potency [16]: inactive
- Potency [17]: inactive

Structure (SMILES): CN(C)[C@H]1C(=O)C(C(=O)NCN2CCCC2)=C(O)[C@]2(O)C(=O)C3=C(O)c4c(O)cccc4[C@@](C)(O)[C@H]3C[C@@H]12
- activity change, negative = inhibition [1, 23]: 4.94% [at 17.2 µM] (inactive)
- Potency [2]: inactive
- activity change, negative = inhibition [18]: -7.08% [at 17.2 µM] (inactive)
- activity, negative = inhibition [3, 23]: 7.95% [at 17.2 µM] (inactive)
- Potency [4]: > 20.6 µM (inactive)
- Potency [5]: > 20.6 µM (inactive)
- Potency [6]: inactive
- Potency [19]: inactive
- activity change, negative = inhibition [7]: -2.08% (inactive)
- max response [7, 21]: -14%
- max response [7, 22]: -16.5%
- Potency [8]: 28.2 µM (active)
- outcome [9]: inactive
- activity, negative = inhibition ([10]; parasite line A): -2.6% (inactive)
- activity, negative = inhibition ([10]; parasite line B): 2.5% (inactive)
- Potency [11]: inactive
- Potency [12]: inactive
- Potency [13]: inactive
- Potency [14]: inactive
- Potency [15]: inactive
- Potency [16]: inactive
- Potency [17]: inactive

Structure (SMILES): CO[C@H]1C[C@@H](O[C@@H]2[C@H](C)[C@H](O[C@@H]3O[C@@H](C)C[C@@H](N(C)C)[C@@H]3O)[C@H](C)C[C@]3(CO3)C(=O)[C@H](C)[C@H](O)[C@H](C)[C@H](C)OC(=O)[C@@H]2C)O[C@@H](C)[C@H]1O
- activity change, negative = inhibition [1, 23]: 2.97% [at 17.2 µM] (inactive)
- Potency [2]: inactive
- activity change, negative = inhibition [18]: 8.23% [at 17.2 µM] (inactive)
- activity, negative = inhibition [3, 23]: -6.44% [at 17.2 µM] (inactive)
- Potency [4]: > 20.6 µM (inactive)
- Potency [5]: > 20.6 µM (inactive)
- Potency [6]: inactive
- Potency [19]: inactive
- Potency [20]: inactive
- activity change, negative = inhibition [7]: 1.28% (inactive)
- max response [7, 21]: 9.47%
- max response [7, 22]: 11.6%
- Potency [8]: inactive
- outcome [9]: inactive
- activity, negative = inhibition ([10]; parasite line A): -15.5% (inactive)
- activity, negative = inhibition ([10]; parasite line B): -11.7% (inactive)
- Potency [11]: inactive
- Potency [12]: inactive
- Potency [13]: inactive
- Potency [14]: inactive
- Potency [15]: inactive
- Potency [16]: inactive
- Potency [17]: inactive

Reference: PubChem BioAssay (NCATS)
